The list is not random: actives were taken first. Their share in the collection is about 11%.
Tau fluor counter – Counterscreen qHTS for Inhibitors of Tau Fibril Formation, Fluorescence Polarization; tau K18 P301L Alexa594 fluorescence, heparin fibrillization; Potency, µM (top dose mostly 57.7 µM), without a hit: at the top dose activity change, negative = decrease; 280,000 compounds, 0.93% hits; also: potency is read from the fitted curve at half-maximal effect; nearly all actives have a fitted effect of over 55% in size
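Human tau K18 P301L (15 uM unlabeled, 0.24 uM Alexa 594-labeled) in 100 mM sodium acetate pH 7 with 20 uM heparin, 6 hr at 37 C. ThT 30 uM added, 1 hr ambient; Alexa 594 FP and total fluorescence read at 555/632 nm.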
Tau fibril FP – qHTS for Inhibitors of Tau Fibril Formation, Fluorescence Polarization; K18 P301L tau heparin fibrillization, Alexa594 FP, 6 h; Potency, µM (doses to about 57.7 µM), without a hit: top-dose activity, negative = inhibition, actives largely listed as inhibitors; 280,000 compounds, 0.39% hits; also: potency is read from the fitted curve at half-maximal effect; nearly all actives have a fitted effect of over 55% in size
Target sequence (P10636 561-689 P618L limits assumed): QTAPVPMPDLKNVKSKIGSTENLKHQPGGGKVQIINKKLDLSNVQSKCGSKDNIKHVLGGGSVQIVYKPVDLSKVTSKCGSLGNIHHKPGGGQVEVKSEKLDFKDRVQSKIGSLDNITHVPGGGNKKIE
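Quantitative HTS format: compounds meet 15 uM recombinant K18 P301L tau and Alexa 594-tau tracer in 100 mM sodium acetate pH 7; 20 uM heparin triggers fibrillization at 37 C over 6 hr; FP gives the signal.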
Coupling enz – qHTS Assay for Inhibitors of Fructose-1,6-bisphosphate Aldolase from Giardia Lamblia: Coupling assay counterscreen; coupling enzyme system counterscreen, AmpLite Red fluorescence; activity change, negative = inhibition, % at 58.2 µM, hits read low; 290,000 compounds, 0.67% hits; in the data active = activity change below about -30%
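Coupling enzymes only (glyceraldehyde-3-phosphate) + compound, at 57.5 uM final, 10 min RT; add substrate/coupling/AmpLite Red mix, 20 min RT; fluorescence ex 525/em 598 nm. Actives flag coupling-system interference.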
Tau fibril ThT – qHTS for Inhibitors of Tau Fibril Formation, Thioflavin T Binding; Microtubule-associated protein tau (Homo sapiens), P10636; recombinant tau K18 P301L (four-repeat tau fragment), heparin-induced fibrillization, ThT fluorescence; Potency, µM (top dose mostly 57.4 µM), for the others: at the top dose activity, negative = inhibition, usual class: inhibitors; 270,000 compounds, 2.1% hits; AID 1460, 2008; also: potency is read from the fitted curve at half-maximal effect; nearly all actives have a fitted effect of over 55% in size
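Tau K18 P301L fragment (15 uM unlabeled plus 0.24 uM Alexa 594-labeled) in 100 mM sodium acetate pH 7 with compound, fibrillization induced by 20 uM heparin for 6 hr at 37 C. Thioflavin T (30 uM) added, fluorescence read after 1 hr (ex 450, em 510 nm).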
G9a block – qHTS Assay for Inhibitors of Histone Lysine Methyltransferase G9a. Potency, µM (top dose mostly 102 µM), inactives show at the highest dose activity, negative = inhibition, actives largely listed as inhibitors. Histone-lysine N-methyltransferase EHMT2 (Homo sapiens), Q96KQ7. G9a H3K9 monomethylation, AlphaScreen, 2 h. 350,000 compounds, 8.8% hits; also: potency is read from the fitted curve at half-maximal effect; nearly all actives have a fitted effect of over 75% in size
Target sequence (Q96KQ7 913-1193 limits assumed): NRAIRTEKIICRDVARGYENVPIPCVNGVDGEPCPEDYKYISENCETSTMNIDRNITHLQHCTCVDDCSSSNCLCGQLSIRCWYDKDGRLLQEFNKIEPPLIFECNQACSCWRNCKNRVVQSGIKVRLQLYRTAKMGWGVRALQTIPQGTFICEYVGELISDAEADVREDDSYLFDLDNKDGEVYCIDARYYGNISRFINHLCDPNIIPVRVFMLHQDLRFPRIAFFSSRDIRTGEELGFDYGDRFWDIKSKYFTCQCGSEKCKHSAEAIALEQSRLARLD
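Readings reflect AlphaScreen signal from monomethyl-H3K9 antibody detection. HMT at 20 nM; substrate b-H3K9 500 nM; cofactor SAM 20 uM; 2 h RT reaction; compounds tested as titrations in qHTS with 15 min preincubation.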
Sfp PPTase inh – qHTS Assay for Inhibitors of Bacillus subtilis Sfp phosphopantetheinyl transferase (PPTase); AID 1490, 2009; 310,000 compounds, 3.5% hits; Biochemical Sfp PPTase activity, qHTS; Potency, µM, for the others: largest response in the series, negative = inhibition, actives largely listed as inhibitors;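 also: the enzyme is Sfp with the accession as filed and its product quenches rhodamine fluorescence; potency is read from the fitted curve at half-maximal effect; 0% = enzyme reaction without inhibitor and -100% = no enzyme wells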
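With Hepes-Na pH 7.6 buffer containing 10 mM MgCl2, Sfp (15 nM) modified BHQ-2-YbbR (12.5 uM) using rhodamine-CoA (5 uM). Two reads 30 minutes apart at 525/598 nm yielded each well's rate.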
The depositor's hits bear a star; ? = inconclusive; nt = not tested or not shown; [ ] = dose if it differs, or a comment. Unless noted, calls follow the shape of the dose curve; as a rule, active = well fitted curve in the direction sought with a large enough effect; inconclusive = small, poorly fitted or top-dose-only effect, or another doubt; inactive = no such curve, though single readings can be large; an effect the other way counts as inactive or inconclusive. Unless noted, % is scaled to controls: 0 for no effect and ±100 for the full control effect.

SMILES | Tau fluor counter | Tau fibril FP | Coupling enz | Tau fibril ThT | G9a block | Sfp PPTase inh
Cc1occc1C(=O)NNC(=O)Cc1ccccc1 | -8% | -9% | 1 | -8% | 0.2µM* | 14%
CCC(=O)c1ccc(OCC(=O)N2CCN(S(=O)(=O)c3ccc(Cl)s3)CC2)cc1 | nt | nt | nt | nt | -46%[12.7 µM] | nt
O=C1CCCC(=O)N1c1ccc(N2CCN(c3ccc([N+](=O)[O-])cc3)CC2)c([N+](=O)[O-])c1 | -20% | 0% | 0 | 4µM* | -5% | 0%
O=C(Cn1c(=O)n(Cc2ccc(F)cc2)c(=O)c2ccccc21)NCC1CCCO1 (centres undefined) | nt | nt | -7 | nt | 15%[59 µM] | 10%
Cc1ccc(NC2c3ncccc3C(=O)N2Cc2cccs2)cc1 (centres undefined) | -1% | 8% | 1 | 2% | 45µM* | -9%
CCN(CC)c1ccc(NC(=O)COCc2cc(-c3ccc4c(c3)OCO4)on2)c(C)c1 | ? | 10% | nt | 2.8µM* | 4.5µM* | nt
COc1ccccc1C(=O)N/N=C(\C)CC(=O)Nc1ccccc1NC(C)=O | nt | nt | -1 | nt | -9%[0.501 µM] | -2%
CN(Cc1ccco1)C(=O)CSc1nc(C2CC2)n(-c2ccccc2)n1 | nt | nt | nt | nt | 32µM* | nt
OC(CNCc1ccc(Cl)cc1)COc1ccccc1 (centres undefined) | nt | nt | 2 | nt | -46% | -25%
CCNC(=O)C1CCN(S(=O)(=O)c2ccc3c(c2)CCCN3C(C)=O)CC1 | -5% | -11% | nt | 4% | 12%[59 µM] | nt
O=C(Nc1ccccc1N1CCCC1)c1ccco1 | -4% | 5% | -1 | ? | 50µM* | 5%
CCC(=O)N1CCc2cc(S(=O)(=O)CCC(=O)N3CCN(c4ccccc4Cl)CC3)ccc21 | -11% | -9% | nt | -14% | 1%[59 µM] | nt
COc1ccccc1CN=Cc1[nH]c2ccc(Br)c(Cl)c2c1O | -20% | 1% | -44* | ? | ? | ?
COc1ccc(S(=O)(=O)N2CCC(C(=O)Nc3ccccc3N3CCCC3)CC2)cc1OC | nt | nt | 1 | nt | 45µM* | 8%
Cn1c(=O)c2c(nc(Sc3ccccc3N)n2C)n(C)c1=O | -8% | -3% | 3 | -8% | 10µM* | -12%
COc1cc(C(=O)N/N=C/c2ccccn2)cc(OC)c1OC | 4% | -5% | 2 | -11% | -2% | 56µM*
COc1ccc(CCNC(=O)CCCN2C(=O)c3ccccc3C2=O)cc1 | 0% | -3% | 1 | 0% | 23%[12.7 µM] | 4%
Cc1oc(-c2ccc(C(=O)NCCCOC(C)C)cc2)nc1CS(=O)(=O)c1ccccc1 | -5% | -7% | nt | -9% | -20%[59 µM] | nt
CN(C)c1ccc(O)c2c1C[C@@H]1C[C@H]3C(N(C)C)C(=O)C(C(N)=O)=C(O)[C@@]3(O)C(=O)C1=C2O (some centres undefined) | -16% | -9% | -17 | ? | -51%[2.33 µM] | 2%
S=C(c1ccc(-c2ccc(Cl)cc2)o1)N1CCCCC1 | -15% | -3% | 0 | ? | 13µM* | 20µM*
Cc1nnc(NC(=O)CCS(=O)(=O)Cc2ccccc2)s1 | nt | nt | 0 | nt | ? | -27%
O=C(Nc1ccc(F)cc1)Nc1nnc(Cc2ccccc2F)s1 | nt | nt | 2 | nt | 19%[59 µM] | -5%
CCOC(=O)c1cnc(-n2nc(C)cc2C)nc1NNc1nc(C)cc(C)n1 | 3% | 1% | 3 | -6% | -8% | 14%
Cc1sc2ncn(CC(=O)N3CCN(c4ccc(Cl)cc4)CC3)c(=O)c2c1S(=O)(=O)N1CCN(c2ncccn2)CC1 | -27% | 5% | nt | 0% | -3%[59 µM] | nt
COc1ccc2nc(SCC(=O)C(C)(C)C)[nH]c2c1 | -4% | -4% | -1 | -5% | 56µM* | 40µM*
SMILES | Tau fluor counter | Tau fibril FP | Coupling enz | Tau fibril ThT | G9a block | Sfp PPTase inh
CCc1ccc(CN(Cc2ccco2)C(=O)COc2ccccc2Cl)cc1 | -2% | -6% | nt | -10% | 89%[59 µM] | nt
O=C(CCCn1c(=O)c2ccccc2n(CC(=O)Nc2cccc(C(F)(F)F)c2)c1=O)NCc1ccc2c(c1)OCO2 | -23% | ? | nt | ? | -36%[59 µM] | nt
O=C1C(=O)N(CNc2cccnc2)c2ccccc21 | 0% | 12% | -37* | 5% | -29%[59 µM] | 2%
CCOC(=O)C1(CCOC)CCN(C(C)CCc2ccc(OC)cc2)CC1 (centres undefined) | -1% | -8% | 1 | -4% | -45% | 4%
O=C1C(Cl)=C(NC2CCc3ccccc32)C(=O)c2ncccc21 (centres undefined) | ? | ? | -7 | 13µM* | nt | 45µM*
Cc1cc(/C=N/Nc2ccc([N+](=O)[O-])cn2)c(C)n1-c1ccccc1 | ? | 8% | 0 | 3.5µM* | ? | -23%
COC(=O)c1cc2sccc2n1CC(=O)Nc1cc(Cl)ccc1OC | ? | -15% | nt | -9% | -19%[59 µM] | nt
COc1ccc(Cl)cc1NC(=O)c1ccc(CN2C(=O)CCn3nc(C)cc32)cc1 | -10% | 5% | nt | 3% | -26%[59 µM] | nt
COCC(C)n1c(SCC(=O)c2cc(C)n(C)c2C)nc2ccccc2c1=O (centres undefined) | -24% | 0% | -3 | -7% | 40µM* | -19%
COc1ccc(C)cc1Nc1n[n+](-c2ccccc2)c(-c2ccc(C(=O)O)cc2)s1 | nt | nt | 1 | nt | 10µM* | 56µM*
COc1ccc(C(=O)NNC(=O)C(=O)NC(C)c2ccccc2)cc1OC (centres undefined) | -5% | 5% | 2 | -11% | 6.3µM* | 10%
FC(F)(F)c1ccccc1C1C2=C(Nc3ncnn31)c1ccccc1CCC2 (centres undefined) | -17% | -12% | -3 | -14% | ? | 28µM*
N/C(Cc1cccc2ccccc12)=N\OC(=O)c1cccs1 | -18% | -8% | -1 | ? | -2%[59 µM] | -1%
Cc1c(N2C(=O)CS/C2=N\N=C\c2ccc(Br)cc2)c(=O)n(-c2ccccc2)n1C | -1% | -4% | 0 | -18% | 9% | 7%
COc1cccc(-c2nn(-c3ccc(C)cc3)cc2C(=O)N2CCN(C3CCS(=O)(=O)C3)CC2)c1 (centres undefined) | nt | nt | nt | nt | -3%[59 µM] | nt
COc1ccccc1N1CCN(CCCCOc2cccc3ccccc23)CC1 | -12% | 10% | 0 | -16% | 45µM* | -18%
CCc1ccc(N2C(=O)Cc3c2nc(N)c(C#N)c3N)cc1 | ? | ? | -4 | ? | 15%[12.7 µM] | 4%
COc1ccc(CCN(C)CC(O)COc2ccc(C(C)=O)cc2OC)cc1OC (centres undefined) | nt | nt | -2 | nt | 28µM* | -2%
CC(C)C(CCNC1CCN(C)CC1)c1ccc(Cl)cc1 (centres undefined) | nt | nt | -2 | nt | ? | -8%

Screening results: PubChem, National Center for Advancing Translational Sciences (NCATS)
